Assay outcomes as filed in PubChem BioAssay.
In the library only some 0.82% were active in any assay of this set; here they are far more common.
TcdB inh: inhibitors of Clostridioides difficile toxin B glycohydrolase | P18177 | TcdB glycohydrolase enzymatic assay, plate reader | inhibition, % at 9.99 µM | 0.24% of 350,000 active | AID 652162; in the data active = inhibition above about 10%
PrPC TRFRET: inhibitors of human cell surface prion protein PrPC. TR-FRET read-out. inhibition, % at 13.8 µM. 0.43% of 370,000 active; in the data active = inhibition above about 24%; also: 0% = median of the test wells and 100% = reference compound wells
VHR inh abs: blocks human VHR1 dual specificity phosphatase | P51452 | recombinant VHR phosphatase, pNPP absorbance | inhibition, % at 13.3 µM | 0.52% of 290,000 active | AID 1654; in the data active = inhibition above about 50%
PrPC confirm: cell surface PrPC inhibition, TR-FRET confirmation; shares compounds with PrPC TRFRET; inhibition, % at 13.8 µM; cell surface PrPC level; AID 743200; 65% of 1,500 active; in the data active = inhibition above about 25%
LD9 tox: counter-screen for PrPc inhibitors: cytotoxicity in LD9 cells; shares compounds with PrPC TRFRET; luminescence viability; inhibition, % at 13.8 µM; 29% of 1,500 active; AID 743201; in the data active = inhibition above about 9.5%
Numbers without * were called inactive; nt = no result given.

SMILES	TcdB inh	PrPC TRFRET	VHR inh abs	PrPC confirm	LD9 tox
CCOC(=O)C1=C(c2ccccc2)NC(=O)NC1c1ccc(O)c(Cl)c1 (configuration not stated)	0.7	36.4*	4.9	49.3*	52.2*
CN(C)CC(=O)N[C@H]1C=C[C@@H](CC(=O)NCc2ccc(Cl)cc2)O[C@H]1CO	0.5	nt	nt	nt	nt
Cc1nnc(SCC(=O)Nc2cc(C(N)=O)cc(C(N)=O)c2)n1-c1ccccc1	1.0	45.4*	3.5	29.2*	-6.0
CCCNC(=O)[C@H]1[C@H](CO)[C@H]2Cn3c(ccc(C4=CCCC4)c3=O)[C@H]2N1C(=O)C1CC1	0.8	nt	nt	nt	nt
CO[C@@H]1CN(C)C(=O)c2ccc(NS(=O)(=O)c3cccc(C)c3)cc2OC[C@@H](C)N(Cc2cc(F)ccc2F)C[C@H]1C	-0.7	nt	nt	nt	nt
C[C@@H]1CCCCO[C@@H](CN(C)C(=O)Nc2ccc3c(c2)OCO3)[C@H](C)CN([C@H](C)CO)C(=O)c2cc(NC(=O)CCC(F)(F)F)ccc2O1	-0.1	nt	nt	nt	nt
CCC(=O)N1CC[C@H]2[C@@H]1c1cc(-c3ccccc3)ccc1N(C)[C@H]2CO	3.6	nt	nt	nt	nt
O=[N+]([O-])c1ccc(N2CCOCC2)c2c1no[n+]2[O-]	5.5	28.6*	nt	44.7*	98.3*
C[C@@H]1CN([C@@H](C)CO)C(=O)c2cc(NC(=O)Nc3ccc4c(c3)OCO4)ccc2O[C@H]1CN(C)C(=O)NC1CCCCC1	0.4	nt	nt	nt	nt
CCOc1ccc(-c2cc(C(=O)NCCCn3ccnc3)c3cc(Br)ccc3n2)cc1	-0.3	25.4*	-9.1	82.3*	-0.4
COc1ccc(Cc2ccc(OC)c(N)c2)cc1N	1.8	-2.1	23.4	nt	nt
CN1C(c2ccccc2)CC(=NO)CC1c1ccccc1 (configuration not stated)	0.1	7.9	39.6	nt	nt
O=C(NCC[C@H]1CC[C@H](NC(=O)c2ccccc2F)[C@@H](CO)O1)c1ccc2c(c1)OCO2	0.5	nt	nt	nt	nt
CCC(=O)N(C)C[C@@H]1Oc2ncc(C#Cc3ccccc3)cc2C(=O)N([C@@H](C)CO)C[C@@H]1C	1.5	nt	nt	nt	nt
C=CCNC(=O)c1ccc(Cn2c(=S)[nH]c3cc4c(cc3c2=O)OCO4)cc1	nt	54.4*	40.7	35.3*	7.7
C/C=C/c1ccc([C@H]2[C@@H](CO)N(C(=O)C3CC3)[C@H]2CN(C)C(C)=O)cc1	-1.7	nt	nt	nt	nt
CCOc1ccccc1N1C(=O)NC(=O)/C(=C/c2ccc3c4c(cccc24)CC3)C1=O	nt	3.7	21.9	nt	nt
Cc1ccc(-c2csc3ncnc(SCC(=O)O)c23)cc1	0.8	9.8	0.0	nt	nt
CSc1cccc(NS(=O)(=O)c2ccc3c(c2)CCN3C(C)=O)c1	0.7	25.3*	26.3	20.9	14.6*
CC(C)(C)C(=O)NNC(=O)COc1ccc2ccccc2c1Br	3.1	72.3*	6.4	70.9*	-4.2
C[C@@H]1CN([C@H](C)CO)C(=O)c2cccc(NC(=O)C3CCCCC3)c2O[C@H]1CN(C)S(C)(=O)=O	-0.3	nt	nt	nt	nt
Cn1c(SCC(=O)N2CCCC2=O)nc2ccccc2c1=O	3.0	1.9	nt	nt	nt
O=C(N[C@H]1CC[C@@H](CCNC(=O)C2CC2)O[C@@H]1CO)c1ccccn1	-1.3	nt	nt	nt	nt
Cc1cc(NC(=O)COc2ccc3ccccc3c2Br)no1	0.7	80.5*	nt	101.0*	-2.0
O=Cc1s/c(=N\S(=O)(=O)c2ccccc2)n(CCCCl)c1Cl	0.6	75.8*	17.8	95.5*	89.7*
SMILES	TcdB inh	PrPC TRFRET	VHR inh abs	PrPC confirm	LD9 tox
O=C1OCCC1Sc1ncnc2sccc12 (configuration not stated)	nt	31.5*	11.9	32.3*	3.2
COc1ccc(CN(C)C[C@@H]2Oc3ccc(NC(=O)CCCN(C)C)cc3C(=O)N([C@H](C)CO)C[C@H]2C)cc1	0.0	nt	nt	nt	nt
COc1ccc(S(=O)(=O)Nc2ccc3c(c2)C(=O)N([C@@H](C)CO)C[C@H](C)[C@@H](CN(C)S(=O)(=O)c2ccc(OC)cc2)O3)cc1	0.3	nt	nt	nt	nt
CCC(C)n1ncn(-c2ccc(N3CCN(c4ccc(O)cc4)CC3)cc2)c1=O (configuration not stated)	-4.7	24.9*	-1.5	29.9*	-8.3
Nc1cccc2nsnc12	1.6	11.6	23.3	nt	nt
CCc1c(C)nc(N)nc1N1N=C1SC	nt	6.4	-2.5	nt	nt
C[C@H](O)C#Cc1ccc2c(c1)O[C@@H](CN(C)C(=O)C1CCC1)[C@@H](C)CN([C@@H](C)CO)S2(=O)=O	-3.5	nt	nt	nt	nt
Nc1ncnc2c1ncn2C1O[C@H](CO)[C@@H](O)[C@@H]1O (some centres not stated)	0.1	7.3	nt	nt	nt
COCC(=O)N(C)C[C@H]1Oc2ncc(-c3ccc(C#N)cc3)cc2C(=O)N([C@H](C)CO)C[C@H]1C	0.1	nt	nt	nt	nt
